{"source": "PubChem BioAssay", "note": "Active and inactive are the calls of the source. Cut-off read from the data, not from the text of the source: active = fold change permeability below about 0.7 or above about 1.3; inactive = in between.", "data": [{"assay": "compounds altering in vitro BBB leakiness – cell-based, FITC-avidin fluorescence, HTS, primary screen (AID 1963498); note: test concentration not given here", "details": "brain endothelial barrier, actives lie on both sides", "values": [{"smiles": "N#CC(C#N)=C(N)/C(C#N)=C/c1cc(O)c(O)c(O)c1", "fold change permeability": "1.7 (active)"}, {"smiles": "CC(C)(CN1C(=O)C(Cl)=C(Cl)C1=O)CN1C(=O)C(Cl)=C(Cl)C1=O", "fold change permeability": "1.1 (inactive)"}, {"smiles": "OCCN1CCN(CCCN2c3ccccc3Sc3ccc(C(F)(F)F)cc32)CC1", "fold change permeability": "1.4 (active)"}, {"smiles": "[Li+]", "fold change permeability": "1 (inactive)"}, {"smiles": "O=C(O)Cn1c(C(=O)Nc2nc(-c3ccccc3Cl)cs2)cc2ccccc21", "fold change permeability": "1.3 (active)"}, {"smiles": "C=Cc1c(C)c2cc3[nH]c(cc4nc(cc5nc(cc1[nH]2)C(C)=C5CCC(=O)O)C(CCC(=O)O)=C4C)c(C)c3C=C", "fold change permeability": "1 (inactive)"}, {"smiles": "CCC(=O)OCC(=O)[C@@]1(OC(=O)CC)[C@H](C)C[C@H]2[C@H]3[C@H]([C@@H](O)C[C@@]21C)[C@@]1(C)C=CC(=O)C=C1C[C@H]3Cl", "fold change permeability": "1.5 (active)"}, {"smiles": "CCN(CC)S(=O)(=O)Nc1cccc(-c2ccc3c(NC(=O)C4CC4)n[nH]c3c2)c1", "fold change permeability": "1.6 (active)"}, {"smiles": "CCCCCCNc1nc(NC2CCN(C)CC2)c2cc(OC)c(OC)cc2n1", "fold change permeability": "1 (inactive)"}, {"smiles": "CN(C(=O)CCCOc1ccc2[nH]c(=O)ccc2c1)C1CCCCC1", "fold change permeability": "0.9 (inactive)"}, {"smiles": "CN1C2CCC1CC(OC(=O)C(O)c1ccccc1)C2", "note": "(centres undefined)", "fold change permeability": "1.1 (inactive)"}, {"smiles": "COc1ccc2cccc(CCNC(C)=O)c2c1", "fold change permeability": "0.8 (inactive)"}, {"smiles": "Oc1cc2c(cc1O)C(c1ccccc1)CNCC2", "note": "(centres undefined)", "fold change permeability": "0.7 (active)"}, {"smiles": "CC(=O)CCCCn1c(=O)c2c(ncn2C)n(C)c1=O", "fold change permeability": "1 (inactive)"}, {"smiles": "Cn1c(=O)c2[nH]c(-c3ccccc3)nc2n(C)c1=O", "fold change permeability": "1.1 (inactive)"}, {"smiles": "CC(C)(C)c1ccc(/C=C/C(=O)Nc2ccc3c(c2)OCCO3)cc1", "fold change permeability": "2 (active)"}, {"smiles": "COc1cc(CC(=O)O)ccc1O", "fold change permeability": "1.1 (inactive)"}, {"smiles": "N[C@@H](CCCC(=O)O)C(=O)O", "fold change permeability": "1.1 (inactive)"}, {"smiles": "O=C(O)c1ccc(-c2c[nH]c3ncc(-c4ccccc4)cc23)cc1C1CCCC1", "fold change permeability": "1.4 (active)"}, {"smiles": "Cc1ccc(C2Nc3ccccc3C(=O)N2c2ccccc2)s1", "note": "(centres undefined)", "fold change permeability": "1.3 (active)"}, {"smiles": "COC(=O)C1=C(C)NC(C)=C(C(=O)OCCN(C)Cc2ccccc2)C1c1cccc([N+](=O)[O-])c1", "note": "(centres undefined)", "fold change permeability": "1 (inactive)"}, {"smiles": "CCn1c(=O)[nH]c2cc(Cl)c(Cl)cc21", "fold change permeability": "0.7 (active)"}, {"smiles": "CCOc1cc(C(=O)Nc2ccc(Cl)c(-c3nc4ccccc4[nH]3)c2)cc(OCC)c1OCC", "fold change permeability": "1.7 (active)"}, {"smiles": "O=C(Nc1nc2ccccc2n1CCN1CCOCC1)c1cccc([N+](=O)[O-])c1", "fold change permeability": "1.9 (active)"}, {"smiles": "CC(C)(Sc1ccc(CCN(CCCCC2CCCCC2)C(=O)NC2CCCCC2)cc1)C(=O)O", "fold change permeability": "1 (inactive)"}, {"smiles": "COc1cc2c[n+](C)c3c4cc5c(cc4ccc3c2cc1OC)OCO5", "fold change permeability": "1.1 (inactive)"}, {"smiles": "Oc1cc(O)c2c(c1)O[C@H](c1ccc(O)c(O)c1)[C@@H](O)C2", "fold change permeability": "0.8 (inactive)"}, {"smiles": "NCCc1cnc[nH]1", "fold change permeability": "1.3 (active)"}, {"smiles": "CCCCc1ncc(/C=C(\\Cc2cccs2)C(=O)O)n1Cc1ccc(C(=O)O)cc1", "fold change permeability": "0.9 (inactive)"}, {"smiles": "Cc1ccc(Cl)c(Nc2ccccc2C(=O)O)c1Cl", "fold change permeability": "1.3 (active)"}, {"smiles": "CN1C(=O)c2sccc2N(C)c2nc(Nc3ccc(S(N)(=O)=O)cc3)ncc21", "fold change permeability": "1.8 (active)"}, {"smiles": "N[C@@H](Cc1c[nH]c2ccc(O)cc12)C(=O)O", "fold change permeability": "1 (inactive)"}, {"smiles": "Clc1ccc(Cn2c(CN3CCCC3)nc3ccccc32)cc1", "fold change permeability": "1.2 (inactive)"}, {"smiles": "CCN1/C(=C/C(C)=O)Sc2ccc(O)cc21", "fold change permeability": "1.1 (inactive)"}, {"smiles": "N[C@H](C(=O)O)[C@H](O)C(=O)O", "fold change permeability": "0.9 (inactive)"}, {"smiles": "N[C@H](C(=O)O)[C@H](Cc1ccccc1)C(=O)O", "fold change permeability": "1.2 (inactive)"}, {"smiles": "NS(=O)(=O)c1cc2c(cc1Cl)NC(C1CC3C=CC1C3)NS2(=O)=O", "note": "(centres undefined)", "fold change permeability": "1.3 (active)"}, {"smiles": "CCCCCCCCCCCCCCCC(=O)OC(CC(=O)O)C[N+](C)(C)C", "note": "(centres undefined)", "fold change permeability": "1.3 (active)"}, {"smiles": "CNC(=O)Nc1cc(Oc2cncc(OC)c2)c(C2CCCOC2)cn1", "note": "(centres undefined)", "fold change permeability": "1.1 (inactive)"}]}]}
